# From PubChem BioAssay (EPA / NIEHS)
# Results filed as inconclusive are left out. Calls of active or inactive are those of the source. How the source made its calls, unless noted: active means hit-call score of the fitted dose curve at least 0.9, where 1 is the maximum; inconclusive means response in the unintended direction; inactive means score below 0.9.
# Tests used:
# [1] = target: Hepatocyte nuclear factor 6 (Homo sapiens) (UniProt Q9UBC0); assay: ATG_HNF6_CIS: Attagene CIS-FACTORIAL HepG2 Assay for human Hepatocyte Nuclear Factor 6 (HNF6) (AID 2282952; active means hit-call score of the fitted dose curve at least 0.9, where 1 is the maximum; inactive means score below 0.9); conditions: HepG2 Attagene cis-factorial HNF6 reporter transcription; actives raise or lower the signal
# Outline: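 Endogenous transcription factor activity in human HepG2 liver cells was captured through cis-regulated reporter constructs. After 24 h treatment, reporter mRNA was measured by RT-PCR with capillary electrophoresis, and activity was fitted in both directions relative to DMSO.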
# [2] = ATG_PBREM_CIS: Attagene CIS-FACTORIAL HepG2 Assay for human Phenobarbital-responsive Enhancer Module (PBREM) (AID 2282955; active means hit-call score of the fitted dose curve at least 0.9, where 1 is the maximum; inactive means score below 0.9); conditions: HepG2 PBREM cis-reporter, Attagene multiplexed transcription; actives raise or lower the signal
# Outline: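 HepG2 cells transiently transfected with multiple cis-regulated reporter transcription units; endogenous factor activity at the PBREM element measured as reporter mRNA 24 h after dosing, via RT-PCR and capillary electrophoresis of fluorescent fragments; bidirectional fitting versus DMSO.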
# [3] = target: Paired box protein Pax-6 (Homo sapiens) (UniProt P26367); assay: ATG_Pax6_CIS: Attagene CIS-FACTORIAL HepG2 Assay for human Paired Box 6 (PAX6) (AID 2282956; active means hit-call score of the fitted dose curve at least 0.9, where 1 is the maximum; inactive means score below 0.9); conditions: HepG2 CIS-FACTORIAL PAX6 reporter transcription, RNA readout; actives raise or lower the signal
# Outline: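 Fluorescent RT-PCR products separated by capillary electrophoresis report PAX6-linked promoter mRNA in HepG2 cells 24 h post-dose. Curves fitted bidirectionally, DMSO as negative control.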
# [4] = ATG_TA_CIS: Attagene CIS-FACTORIAL HepG2 Assay for human TA Basal Promoter (AID 2282964; active means hit-call score of the fitted dose curve at least 0.9, where 1 is the maximum; inactive means score below 0.9); conditions: HepG2 Attagene CIS-factorial TA basal promoter reporter; actives raise or lower the signal
# Outline: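 HepG2 cells transiently transfected with multiple reporter units under cis promoter elements, reporting endogenous transcription factor activity; this endpoint tracks the TA basal promoter as background control. Reporter mRNA after 24 h dosing measured by RT-PCR/capillary electrophoresis; bidirectional fits versus DMSO.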
# [5] = ATG_M_06_TRANS: Attagene TRANS-FACTORIAL HepG2 Assay for M06 Transcription Factor (Internal Marker) (AID 2282983); conditions: HepG2 Attagene TRANS M06 internal marker reporter;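 further: reporter transcript level by RT-PCR then capillary electrophoresis fluorescence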
# Outline: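 Human liver HepG2 cells bearing transiently transfected chimeric NR-GAL4 reporter units were treated with chemicals for 24 h. Total RNA was reverse-transcribed, reporter sequences amplified and labelled, then quantified by capillary electrophoresis. Activity was fitted upward relative to DMSO.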
# [6] = ATG_NF_kB_CIS: Attagene CIS-FACTORIAL HepG2 Assay for human Nuclear Factor Kappa B (NF-kB) (AID 2282991; active means hit-call score of the fitted dose curve at least 0.9, where 1 is the maximum; inactive means score below 0.9); conditions: HepG2 Attagene cis-factorial NF-kB reporter mRNA; actives raise or lower the signal
# Outline: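 HepG2 cells transiently transfected with multiplexed cis-element reporter units measuring endogenous transcription factor activity; reporter mRNA read 24 h after dosing by RT-PCR, fluorescent labelling, HpaI digestion and capillary electrophoresis. Bidirectional fit against DMSO baseline.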
# [7] = target: Retinoic acid receptor RXR-alpha (Homo sapiens) (UniProt P19793); assay: ATG_RXRa_TRANS: Attagene TRANS-FACTORIAL HepG2 Assay for human Retinoid X Receptor alpha (RXRa) (AID 2283012)
# Outline: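 Chimeric NR-GAL4 trans-activation in HepG2, 24 h treatment; reporter transcripts quantified by fluorescence on capillary electrophoresis, analysed for upward change from DMSO.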
# [8] = target: human Retinoid X Receptor beta (RXRb), RXRB (gene 6257) (UniProt P28702); assay: ATG_RXRb_TRANS: Attagene TRANS-FACTORIAL HepG2 Assay for human Retinoid X Receptor beta (RXRb) (AID 2283013)
# Outline: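 After a 24 h incubation with test chemical, transfected HepG2 cells carrying NR-Gal4 fusions and GAL4-UAS reporter transcription units yield RNA whose reporter cDNA is FAM-labelled, HpaI-cut and sized by capillary electrophoresis; increases over DMSO are scored.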
# [9] = TOX21_p53_BLA_p2_viability: Viability Assessment in the Tox21 HCT-116 p53 Agonism Beta-lactamase Assay, Phase 2 (AID 2283591);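 further: compound exposure lasted 16 h at 37 °C; actives lower the ATP signal meaning cytotoxicity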
# Outline: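 HCT116 p53-bla cells, 4000/well, dosed after 5 h plating (217-fold dilution of DMSO stocks) and incubated 16 h at 37C. Viability taken as cellular ATP by CellTiter-Glo luminescence after 30 min RT; signal loss marks cytotoxicity.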
# [10] = target: Cellular tumor antigen p53 (Homo sapiens) (UniProt P04637); assay: TOX21_p53_BLA_p2_ratio: Tox21 HCT-116 p53 Agonism Beta-lactamase Assay, Ratio, Phase 2 (AID 2283592)
# Outline: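 Cleaved-to-uncleaved substrate ratio (460 vs 530 nm) measured in HCT116 cells with an inducible beta-lactamase reporter linked to p53 activity. Compounds incubated 16 h at 37C before 2 h room-temperature CCF4-AM loading.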
# [11] = target: Cellular tumor antigen p53 (Homo sapiens) (UniProt P04637); assay: TOX21_p53_BLA_p3_ratio: Tox21 HCT-116 p53 Agonism Beta-lactamase Assay, Ratio, Phase 3 (AID 2283596)
# Outline: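 Cells were seeded at 4000/well, rested 5 h at 37C, then dosed with DMSO compound solutions (217-fold dilution) for 16 h. CCF4-AM substrate was loaded for 2 h at room temperature, and the 460/530 nm emission ratio was fitted for gain of signal versus DMSO.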
# [12] = target: Cellular tumor antigen p53 (Homo sapiens) (UniProt P04637); assay: TOX21_p53_BLA_p4_ratio: Tox21 HCT-116 p53 Agonism Beta-lactamase Assay, Ratio, Phase 4 (AID 2283601)
# Outline: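 HCT-116 p53 beta-lactamase reporter cells (4000/well) preincubated 5 h, then compound (217-fold dilution of DMSO stock) for 16 h at 37C. CCF4-AM substrate added 2 h at room temperature; 460/530 nm emission ratio fitted upward versus DMSO.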
# [13] = ATG_M_19_CIS: Attagene CIS-FACTORIAL HepG2 Assay for M19 Transcription Factor (Internal Marker) (AID 2282939; active means hit-call score of the fitted dose curve at least 0.9, where 1 is the maximum; inactive means score below 0.9); conditions: HepG2 Attagene CIS-FACTORIAL M19 internal marker reporter; actives raise or lower the signal
# Outline: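 HepG2 cells transiently transfected with cis-regulated multiplexed reporter units, dosed 24 h. Reporter mRNA quantified by RT-PCR and capillary electrophoresis; internal background marker fitted bidirectionally versus DMSO.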
# [14] = ATG_GATA_CIS: Attagene CIS-FACTORIAL HepG2 Assay for human GATA Binding Protein (AID 2282944; active means hit-call score of the fitted dose curve at least 0.9, where 1 is the maximum; inactive means score below 0.9); conditions: HepG2 GATA cis-element reporter, Attagene multiplex mRNA; actives raise or lower the signal
# Outline: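 HepG2 cells transiently transfected with multiplexed cis-element reporter units measure endogenous GATA activity; after 24 h compound exposure, reporter mRNA quantified by RT-PCR and capillary electrophoresis. Changes fitted in both directions vs DMSO.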
# [15] = ATG_NFI_CIS: Attagene CIS-FACTORIAL HepG2 Assay for human Nuclear Factor I (NFI) (AID 2282989; active means hit-call score of the fitted dose curve at least 0.9, where 1 is the maximum; inactive means score below 0.9); conditions: HepG2 cis-regulatory reporter, NFI response element transcription; actives raise or lower the signal
# Outline: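 Endogenous TF activity in HepG2 cells transiently transfected with cis-element-driven multiplexed reporter units, read 24 h after dosing. Reporter mRNA quantified by RT-PCR, 6-FAM labelling, HpaI digestion and capillary electrophoresis; bidirectional fit versus DMSO.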
# [16] = ATG_GRE_CIS: Attagene CIS-FACTORIAL HepG2 Assay for human Glucocorticoid Response Elements (GRE) (AID 2282947; active means hit-call score of the fitted dose curve at least 0.9, where 1 is the maximum; inactive means score below 0.9); conditions: HepG2 GRE cis-reporter, Attagene multiplex mRNA; actives raise or lower the signal
# Outline: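 Read-out: fluorescent reporter-transcript fragments separated by capillary electrophoresis after RT-PCR. Transiently transfected HepG2 cells carrying cis-element-driven reporter units were dosed for 24 h; gain or loss of signal fitted against DMSO control.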
# [17] = target: Hepatocyte nuclear factor 4-alpha (Homo sapiens) (UniProt P41235); assay: ATG_HNF4a_TRANS: Attagene TRANS-FACTORIAL HepG2 Assay for human Hepatocyte Nuclear Factor 4 alpha (HNF4a) (AID 2282982); conditions: HepG2 HNF4a transactivation reporter, mRNA readout
# Outline: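 Transient MRTU transfection of HepG2, 24 h dosing. Readout: reporter mRNA via RT-PCR + capillary electrophoresis, fluorescence; activity fit upward relative to DMSO control.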
# [18] = target: Cellular tumor antigen p53 (Homo sapiens) (UniProt P04637); assay: TOX21_p53_BLA_p5_ratio: Tox21 HCT-116 p53 Agonism Beta-lactamase Assay, Ratio, Phase 5 (AID 2283599)
# Outline: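 HCT-116 p53-bla cells (4000/well) plated 5 h, dosed with compound (217-fold DMSO dilution) for 16 h at 37 C; CCF4-AM substrate 2 h at room temperature. Activity is the 460/530 nm emission ratio (405 nm excitation), fitted in gain-of-signal direction versus DMSO.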
# [19] = ATG_M_32_TRANS: Attagene TRANS-FACTORIAL HepG2 Assay for M32 Transcription Factor (Internal Marker) (AID 2282984); conditions: HepG2 Attagene TRANS M32 internal marker reporter
# Outline: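 Read-out: fluorescent reporter cDNA fragments resolved by capillary electrophoresis after RT-PCR of total RNA. Transfected HepG2 cells were exposed to chemical for 24 h. Activity scored in the positive direction relative to DMSO.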
# [20] = target: human Vitamin D Receptor (VDR), VDR (gene 7421) (UniProt P11473); assay: ATG_VDR_TRANS: Attagene TRANS-FACTORIAL HepG2 Assay for human Vitamin D Receptor (VDR) (AID 2283022)
# Outline: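 Fluorescence of labelled reporter cDNA fragments, resolved by capillary electrophoresis, gives mRNA induction after 24 h treatment of HepG2 cells carrying transfected Gal4-fusion reporter units. Activity is fitted in the positive direction with DMSO as baseline.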
# Chain of Retinoic acid receptor RXR-alpha (Homo sapiens) (P19793 whole entry, looked up, the tested form may be a part): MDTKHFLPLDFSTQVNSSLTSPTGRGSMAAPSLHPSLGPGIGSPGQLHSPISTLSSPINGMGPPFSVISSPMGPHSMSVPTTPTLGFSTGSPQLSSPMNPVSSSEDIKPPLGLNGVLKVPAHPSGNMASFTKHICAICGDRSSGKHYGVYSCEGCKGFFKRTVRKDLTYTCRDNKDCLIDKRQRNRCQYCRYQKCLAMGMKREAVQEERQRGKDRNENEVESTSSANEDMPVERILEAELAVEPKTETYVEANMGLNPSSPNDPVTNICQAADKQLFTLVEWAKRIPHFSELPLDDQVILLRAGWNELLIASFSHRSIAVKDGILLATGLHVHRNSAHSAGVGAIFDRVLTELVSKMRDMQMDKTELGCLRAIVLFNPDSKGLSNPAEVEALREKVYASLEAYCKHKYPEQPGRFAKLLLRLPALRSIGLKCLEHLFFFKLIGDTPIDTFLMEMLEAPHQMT
# Chain of Hepatocyte nuclear factor 6 (Homo sapiens) (Q9UBC0 whole entry, looked up): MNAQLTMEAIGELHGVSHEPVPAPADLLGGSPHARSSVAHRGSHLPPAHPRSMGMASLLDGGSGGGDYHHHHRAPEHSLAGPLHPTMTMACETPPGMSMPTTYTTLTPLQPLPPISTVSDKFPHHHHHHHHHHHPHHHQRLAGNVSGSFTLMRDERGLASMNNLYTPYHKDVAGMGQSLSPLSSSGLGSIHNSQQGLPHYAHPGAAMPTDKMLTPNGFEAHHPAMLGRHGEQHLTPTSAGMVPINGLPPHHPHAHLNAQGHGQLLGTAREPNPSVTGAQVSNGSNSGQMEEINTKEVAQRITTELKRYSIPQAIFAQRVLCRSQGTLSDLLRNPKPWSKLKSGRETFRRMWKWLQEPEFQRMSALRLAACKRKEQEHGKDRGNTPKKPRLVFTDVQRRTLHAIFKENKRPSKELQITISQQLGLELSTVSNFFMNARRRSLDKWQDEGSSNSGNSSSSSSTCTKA
# Chain of Paired box protein Pax-6 (Homo sapiens) (P26367 whole entry, looked up): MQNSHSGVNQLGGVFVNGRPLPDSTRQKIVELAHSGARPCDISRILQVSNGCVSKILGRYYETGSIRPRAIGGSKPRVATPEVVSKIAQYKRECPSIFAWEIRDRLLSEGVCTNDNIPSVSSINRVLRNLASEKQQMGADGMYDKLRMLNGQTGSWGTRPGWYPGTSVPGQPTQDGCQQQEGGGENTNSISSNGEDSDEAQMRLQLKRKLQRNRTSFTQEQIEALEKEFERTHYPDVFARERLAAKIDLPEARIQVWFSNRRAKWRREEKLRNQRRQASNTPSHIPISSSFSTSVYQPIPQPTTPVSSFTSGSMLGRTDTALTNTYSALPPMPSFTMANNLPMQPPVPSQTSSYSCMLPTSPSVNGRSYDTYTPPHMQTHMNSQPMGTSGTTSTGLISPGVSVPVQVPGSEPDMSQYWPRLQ
# Chain of Cellular tumor antigen p53 (Homo sapiens) (P04637 whole entry, looked up): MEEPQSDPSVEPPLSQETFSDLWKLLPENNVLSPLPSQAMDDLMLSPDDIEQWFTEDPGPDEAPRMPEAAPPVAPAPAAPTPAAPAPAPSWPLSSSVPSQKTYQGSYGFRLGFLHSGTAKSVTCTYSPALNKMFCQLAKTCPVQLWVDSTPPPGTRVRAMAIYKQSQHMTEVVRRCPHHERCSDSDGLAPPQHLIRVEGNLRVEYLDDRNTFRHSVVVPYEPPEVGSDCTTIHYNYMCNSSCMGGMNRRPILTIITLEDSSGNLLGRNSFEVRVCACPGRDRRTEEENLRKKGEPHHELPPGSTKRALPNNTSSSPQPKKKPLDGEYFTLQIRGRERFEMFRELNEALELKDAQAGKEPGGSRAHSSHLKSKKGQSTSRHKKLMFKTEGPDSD
# Chain of human Retinoid X Receptor beta (RXRb), RXRB (gene 6257) (P28702 whole entry, looked up, the tested form may be a part): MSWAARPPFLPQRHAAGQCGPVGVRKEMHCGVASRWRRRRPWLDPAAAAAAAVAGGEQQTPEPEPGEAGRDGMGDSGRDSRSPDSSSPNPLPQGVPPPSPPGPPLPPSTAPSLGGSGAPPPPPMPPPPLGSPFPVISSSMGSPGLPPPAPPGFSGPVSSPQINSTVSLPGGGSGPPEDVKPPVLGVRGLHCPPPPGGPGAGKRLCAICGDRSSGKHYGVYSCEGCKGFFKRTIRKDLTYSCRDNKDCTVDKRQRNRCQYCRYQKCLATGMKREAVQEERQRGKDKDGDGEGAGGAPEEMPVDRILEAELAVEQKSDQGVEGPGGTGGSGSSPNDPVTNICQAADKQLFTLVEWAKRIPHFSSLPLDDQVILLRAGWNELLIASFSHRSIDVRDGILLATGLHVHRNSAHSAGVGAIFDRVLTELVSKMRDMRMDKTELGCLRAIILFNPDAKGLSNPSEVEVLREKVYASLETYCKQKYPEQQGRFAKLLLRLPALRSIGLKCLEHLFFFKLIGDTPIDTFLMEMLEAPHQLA
# Chain of human Vitamin D Receptor (VDR), VDR (gene 7421) (P11473 whole entry, looked up, the tested form may be a part): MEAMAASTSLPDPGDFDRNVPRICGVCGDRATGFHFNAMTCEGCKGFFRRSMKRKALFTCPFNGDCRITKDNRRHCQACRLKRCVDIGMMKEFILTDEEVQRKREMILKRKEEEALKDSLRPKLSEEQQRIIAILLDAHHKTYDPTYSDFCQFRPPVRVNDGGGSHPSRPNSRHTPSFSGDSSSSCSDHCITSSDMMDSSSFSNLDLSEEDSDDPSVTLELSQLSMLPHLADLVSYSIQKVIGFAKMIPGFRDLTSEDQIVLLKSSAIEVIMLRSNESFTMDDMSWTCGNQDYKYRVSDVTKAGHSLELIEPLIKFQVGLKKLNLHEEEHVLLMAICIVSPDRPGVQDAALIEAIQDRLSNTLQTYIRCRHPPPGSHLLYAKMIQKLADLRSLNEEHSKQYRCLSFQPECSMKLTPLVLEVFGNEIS
# Chain of Hepatocyte nuclear factor 4-alpha (Homo sapiens) (P41235 whole entry, looked up): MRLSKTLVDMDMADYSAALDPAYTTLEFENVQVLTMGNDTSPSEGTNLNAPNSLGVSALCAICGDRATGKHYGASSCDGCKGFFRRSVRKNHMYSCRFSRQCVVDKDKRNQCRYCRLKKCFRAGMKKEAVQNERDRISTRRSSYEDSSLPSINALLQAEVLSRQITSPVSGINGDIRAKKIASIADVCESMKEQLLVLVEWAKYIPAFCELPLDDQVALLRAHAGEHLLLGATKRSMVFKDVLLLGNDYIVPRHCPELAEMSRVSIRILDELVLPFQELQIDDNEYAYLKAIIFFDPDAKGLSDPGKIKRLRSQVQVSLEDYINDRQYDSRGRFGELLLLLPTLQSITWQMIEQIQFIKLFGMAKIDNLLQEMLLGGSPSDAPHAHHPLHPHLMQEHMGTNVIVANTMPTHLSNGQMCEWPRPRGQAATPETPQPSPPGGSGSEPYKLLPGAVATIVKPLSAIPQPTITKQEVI
smiles,measurement,setting,value
C[C@H]1C[C@H]2[C@@H]3CCC4=CC(=O)C=C[C@]4(C)[C@@]3(F)[C@@H](O)C[C@]2(C)[C@@]1(O)C(=O)CO,outcome,[1],inactive
same,outcome,[2],inactive
same,AC50,[3],69 µM (active)
same,AC50,[4],100 µM (active)
same,outcome,[5],inactive
same,outcome,[6],inactive
same,outcome,[7],inactive
same,outcome,[8],inactive
same,outcome,[9],inactive
same,outcome,[10],inactive
same,outcome,[11],inactive
same,outcome,[12],inactive
CCCC[N+]1(C)CCCC1,outcome,[13],inactive
same,outcome,[14],inactive
same,outcome,[1],inactive
same,outcome,[3],inactive
same,outcome,[4],inactive
same,outcome,[5],inactive
same,outcome,[15],inactive
same,outcome,[7],inactive
Nc1nnc(-c2ccc([N+](=O)[O-])o2)o1,outcome,[13],inactive
same,outcome,[14],inactive
same,outcome,[16],inactive
same,outcome,[2],inactive
same,outcome,[4],inactive
same,outcome,[17],inactive
same,outcome,[15],inactive
same,outcome,[6],inactive
same,outcome,[8],inactive
same,outcome,[9],inactive
same,AC50,[10],85.7 µM (active)
same,outcome,[11],inactive
same,outcome,[18],inactive
same,AC50,[12],70.1 µM (active)
CCOC(=O)c1ccccc1,outcome,[14],inactive
same,AC50,[16],61.9 µM (active)
same,outcome,[1],inactive
same,outcome,[3],inactive
same,outcome,[4],inactive
same,outcome,[19],inactive
same,outcome,[15],inactive
same,outcome,[7],inactive
same,outcome,[9],inactive
same,outcome,[10],inactive
same,outcome,[11],inactive
same,outcome,[18],inactive
CCCCC(CC)COC(=O)CS (centres undefined),outcome,[14],inactive
same,outcome,[16],inactive
same,outcome,[1],inactive
same,outcome,[3],inactive
same,outcome,[19],inactive
same,outcome,[6],inactive
same,outcome,[7],inactive
same,outcome,[8],inactive
same,outcome,[20],inactive
same,outcome,[9],inactive
same,outcome,[10],inactive
same,outcome,[11],inactive
same,outcome,[12],inactive
